Screens (PubChem)
Sampled rows, rich in hits. Any-hit rate of the full collection: about 10%.
G9a inh = blocks human histone lysine methyltransferase G9a; Potency, µM (highest dose often 102 µM), for the others: at the top dose activity, negative = inhibition, most hits filed as inhibitors; G9a H3K9 monomethylation, AlphaScreen, 2 h; hit rate 8.8% among 350,000; note: % is set by controls: 0 for no effect and ±100 for the full control effect; nearly all actives have a fitted effect of over 75% in size
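Chemiluminescent proximity detection of H3K9 monomethylation, read after 10 min bead incubation in the dark. Reaction: 20 nM G9a, 500 nM biotin-H3K9 peptide, 20 uM SAM cofactor, 2 h, room temperature, following 15 min enzyme-compound preincubation.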
HP1b chromo inh = inhibitors of HP1-beta chromodomain binding to methylated histone tails; P83916; AlphaScreen HP1-beta / biotin-H3K9me3 peptide binding; Potency, µM (titrated, usually from 114 µM), for the others: at the highest dose activity change, negative = inhibition, usual class: inhibitors; hit rate 0.56% among 390,000; note: nearly all actives have a fitted effect of over 70% in size
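Compound inhibition of the preformed complex between 50 nM HP1-beta and 50 nM biotinylated H3K9me3 peptide was read by AlphaScreen. Buffer was PBS pH 7.4 with 0.01% Tween-20. Incubations ran 30 min at room temperature, with 10 ug/mL donor/acceptor beads.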
L3MBTL1 inh = L3MBTL1 (human) inhibition. Q9Y468. AlphaScreen L3MBTL1–H3K9me1 peptide binding. Potency, µM (highest dose often 57.1 µM), inactives show top-dose activity, negative = inhibition, actives largely listed as inhibitors. hit rate 0.66% among 230,000. AID 485360; note: % is set by controls: 0 for no effect and ±100 for the full control effect; nearly all actives have a fitted effect of over 60% in size
Target sequence (Q9Y468 whole entry, looked up): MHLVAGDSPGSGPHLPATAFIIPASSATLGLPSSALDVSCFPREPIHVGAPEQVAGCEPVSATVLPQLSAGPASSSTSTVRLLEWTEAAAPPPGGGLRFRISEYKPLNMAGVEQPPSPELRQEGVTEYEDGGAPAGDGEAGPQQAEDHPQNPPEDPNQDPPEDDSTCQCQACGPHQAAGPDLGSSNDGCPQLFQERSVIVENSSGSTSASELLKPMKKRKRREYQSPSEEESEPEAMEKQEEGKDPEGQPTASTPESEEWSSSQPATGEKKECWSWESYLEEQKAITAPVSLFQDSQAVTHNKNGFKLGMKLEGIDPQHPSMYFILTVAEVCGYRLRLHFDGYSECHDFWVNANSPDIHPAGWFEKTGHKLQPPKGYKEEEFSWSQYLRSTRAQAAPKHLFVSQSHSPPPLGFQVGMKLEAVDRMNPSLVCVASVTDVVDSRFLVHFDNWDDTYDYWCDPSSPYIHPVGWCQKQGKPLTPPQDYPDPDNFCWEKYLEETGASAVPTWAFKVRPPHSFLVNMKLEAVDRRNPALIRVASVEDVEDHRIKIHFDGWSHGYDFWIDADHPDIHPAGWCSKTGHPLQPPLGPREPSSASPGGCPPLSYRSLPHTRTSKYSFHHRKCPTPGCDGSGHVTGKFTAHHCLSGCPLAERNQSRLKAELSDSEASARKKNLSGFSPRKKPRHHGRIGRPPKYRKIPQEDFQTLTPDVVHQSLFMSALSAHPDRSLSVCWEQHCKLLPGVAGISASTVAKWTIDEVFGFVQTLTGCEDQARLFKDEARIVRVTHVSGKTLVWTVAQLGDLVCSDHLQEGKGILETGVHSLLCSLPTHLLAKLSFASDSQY
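AlphaScreen assay: L3MBTL1 (50 nM final) was preincubated 30 min at room temperature with biotinylated H3(1-15)K9me1 peptide (75 nM final), then 30 min with library compounds; streptavidin donor and nickel chelate acceptor beads (10 ug/mL final) added, 30 min dark.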
GLS inhibitor = inhibitors of human glutaminase (GLS) | GLS enzymatic activity, qHTS titration | Potency, µM (highest dose often 45.5 µM), without a hit: at the top dose activity change, negative = inhibition, most hits filed as inhibitors | hit rate 0.21% among 410,000; note: % is set by controls: 0 for no effect and ±100 for the full control effect
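Compounds were pin-transferred onto hKGA, after which L-glutamine (1 mM solution) and a detection mix of glutamate oxidase, HRP and Amplex Red were added. Initial and 30 min RT fluorescence reads were collected.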
BAZ2B inh = BAZ2B (human) inhibition; Q9UIF8; AlphaScreen BAZ2B-H3K14Ac peptide displacement; Potency, µM (top dose mostly 114 µM), without a hit: top-dose activity change, negative = inhibition, hits mostly inhibitors; hit rate 4.4% among 360,000; AID 504333; note: % is set by controls: 0 for no effect and ±100 for the full control effect; nearly all actives have a fitted effect of over 60% in size
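Inhibition is scored as reduced AlphaScreen emission. The BAZ2B/b-H3(5-23)K14Ac complex (50 nM each) in PBS pH 7.4, 0.01% Tween-20 meets compound (up to 110 uM) for 30 min at RT before bead addition.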
JMJD2A Tudor inh = inhibitors of human JMJD2A Tudor domain | O75164 | AlphaScreen JMJD2A-Tudor / H3K4me3 peptide binding | Potency, µM (titrated, usually from 114 µM), for inactives: top-dose activity change, negative = inhibition, hits mostly inhibitors | hit rate 4.4% among 390,000 | AID 504339; note: % is set by controls: 0 for no effect and ±100 for the full control effect; nearly all actives have a fitted effect of over 50% in size
* hit, by the source's call; ? = inconclusive; · = no result shown; ! = not confirmed by another sample; [ ] = remark or other dose. Calls come from the whole dose curve; as a rule, active = well fitted curve in the direction sought with a large enough effect; inconclusive = small, poorly fitted or top-dose-only effect, or another doubt; inactive = no such curve, though single readings can be large; an effect the other way counts as inactive or inconclusive. Potency is the fitted concentration of half-maximal effect.

SMILES	G9a inh	HP1b chromo inh	L3MBTL1 inh	GLS inhibitor	BAZ2B inh	JMJD2A Tudor inh
Oc1ccc(N2CCN(Cc3nc4ccccc4[nH]3)CC2)cc1	11µM*	?	·	9%	-35%	50µM*
O=C(Nc1ccc(F)cc1F)C1CCN(S(=O)(=O)c2ccc3[nH]c(=O)ccc3c2)CC1	0%[59 µM]	28%[57 µM]	·	-10%	0%	2%
CCN(CC)S(=O)(=O)c1ccc(N2CCCC2)c(NC(=O)c2ccncc2)c1	32µM*	49%	1%	7%	-1%	-20%
CCOc1ccc(/C(O)=C2\C(=O)C(=O)N(CCOCCO)C2c2ccccc2OC)cc1 (configuration not stated)	17%[59 µM]	-11%	-6%	5%	-3%	18µM*
COC1=C(OC)C(=O)c2ccccc2C1=O	20µM*!	·	·	·	·	·
O=C(O)CCCCCNC(=O)/C(=C\c1ccco1)NC(=O)c1ccco1	?	31%	?	-2%	-30%	1%
COc1ccc(S(=O)(=O)N(C(=O)C(C)C)c2ccc3oc(=O)sc3c2)cc1	7.9µM*	48%	·	-1%	?	-21%
COc1cccc(CNC(=O)Cc2ccc(NC(=O)C3=C(C)OCCS3)cc2)c1	-13%	17%	·	-2%	50µM*	?
Cc1ccc(C)c(NC(=O)/C(C#N)=C/c2ccc(C(C)C)cc2)c1	-14%[59 µM]	19%	·	0%	-16%	-9%
COc1ccc(CN2CCN(Cc3ccc4cc(F)ccc4n3)CC2CCO)c(C)c1C (configuration not stated)	50µM*	51%	-2%	-6%	-33%	-27%
O=C(Nc1cccc(Oc2ccc(C(=O)O)c(C(=O)O)c2)c1)c1ccc(-c2ccccc2)cc1	·	?	·	?	50µM*	-14%[11.4 µM]
CN(C)c1ccc(CN(Cc2ccco2)C(=O)c2ccc(F)cc2)cc1	13µM*	?	·	9%	35µM*	45µM*
CCOc1ccc(NC(=O)c2cc(=O)[nH]c3ccccc23)cc1	·	10%	0%	7%	56µM*	-16%
CCc1ccccc1NC(=O)CSc1nc2n[nH]c(C)c2c(=N)n1-c1cccc(C)c1	3%[59 µM]	51%	·	-12%	8%	-2%
COc1ccccc1CNc1ncnc2ccc(-c3ccccc3OC)cc12	-44%[0.501 µM]	·	·	·	·	·
COc1ccc(CNC(=O)CCc2c(C)nc3c(c(C)nn3-c3ccccc3)c2C)cc1	12%[59 µM]	46%	·	-8%	1%	-1%
COC(=O)c1ccc2cc(OC)c(OC)cc2c1	·	·	·	3%	·	·
COCc1cc(=O)n2c(-c3ccc(C)cc3)n[nH]c2n1	18%	34%	-10%	3%	5%	-19%
COc1cc(CNc2ccc3c(c2)OCCO3)ccc1OCC(N)=O	1%	7%	4%	30%	-16%	?
COc1ccc(N2CC(C(=O)Nc3ccccc3C(=O)NCc3ccco3)CC2=O)cc1 (configuration not stated)	-1%[12.7 µM]	22%	6%	0%	-4%	-8%
CCO/C(=C/c1sc2ccc(OC)cc2[n+]1CCCS(=O)(=O)[O-])CC	-3%[59 µM]	69%	·	·	-10%	23%
CCOC(=O)C1CCN(C(=O)CSc2ccccc2)CC1	5%[12.7 µM]	?	·	-3%	2%	50µM*
CCn1c(=O)c(C(=O)CN2CCN(S(=O)(=O)c3ccccc3)CC2)c(N)n(Cc2ccccc2)c1=O	-7%	2%	7%	2%	-13%	?
C#CCOCCOCCOCCNc1nc(N2CCN(C(=O)CCCCCCCCCCNC(=O)[C@@H](CCC(=O)O)n3cc(CCCCCN)nn3)CC2)nc(N2CCN(C(=O)CCCCCCCCCCNC(=O)[C@@H](CCC(=O)O)n3cc(CCCCCN)nn3)CC2)n1	0%[2.33 µM]	36%	6%	1%	?	-31%
CCOC(=O)c1c(Nc2ccc(F)cc2)nnc(-c2ccccc2)c1-c1ccccc1	?	3%	·	-2%	-32%	?
SMILES	G9a inh	HP1b chromo inh	L3MBTL1 inh	GLS inhibitor	BAZ2B inh	JMJD2A Tudor inh
Cn1cccc1/C=N\NC(=O)C1COc2ccc(C(C)(C)C)cc2O1 (configuration not stated)	·	7%	·	6%	35µM*	-11%
C#CCOCCOCCOCCNc1nc(N2CCN(C(=O)CCCCCCCCCCNC(=O)[C@H](CCCCN)n3cc(C[C@@H](C)CC)nn3)CC2)nc(N2CCN(C(=O)CCCCCCCCCCNC(=O)[C@H](CCCCN)n3cc(C[C@@H](C)CC)nn3)CC2)n1	·	71µM*	·	?	·	50µM*
CCN(CC)c1ccc(/C=C(\C#N)C(N)=O)cc1	14%	13%	0%	11%	-25%	1%
O=C(NN1C(=O)/C(=C/C=C/c2ccco2)SC1=S)c1ccccc1O	·	13µM*	1.3µM*	57%	13µM*	8.9µM*
COc1ccc(-c2cc(C(C)=O)c(C)n2CCC(=O)Nc2cccc(C)c2C)cc1	4%[59 µM]	36%	·	4%	-2%	-5%
CC(C)(C)OC(=O)N1CCC[C@H]1c1nnc(SCc2ccccc2F)o1	50µM*	53%	3%	10%	4%	3%
CC(NC(=O)CSc1nc(-c2cccc(Cl)c2)nc2cc(=O)[nH]n12)c1nc2ccccc2n1C (configuration not stated)	5%[59 µM]	13%	·	-20%	-8%	-8%
CS(=O)(=O)N1N=C(c2ccco2)CC1c1ccc(Br)cc1 (configuration not stated)	35µM*	46%	0%	-1%	-11%	-4%
CCCCN=C1NN=C(c2ccc3c(c2)OCCO3)CS1	45µM*	18%	·	0%	·	-35%
c1coc(CN2CCN(C(c3cccs3)c3nnnn3C3CCCC3)CC2)c1 (configuration not stated)	50µM*	17%	7%	5%	?	?
CCOc1ccc(C(=O)Nc2ccc(S(=O)(=O)N3CCOCC3)cc2)cc1OCC	-44%	15%	24%	6%	-2%	-20%
Cc1nn2c(-c3cccc(NC(=O)c4ccc(Cl)cc4)c3)nnc2c2ccccc12	-34%[59 µM]	28%	·	-7%	-4%	-8%
COc1ccc(CCNCC(=O)Nc2ccc(C)c(S(=O)(=O)N(C)C)c2)cc1OC	22µM*	-20%	-12%	6%	22µM*	?
CC1CCCN(CCOCCOc2ccc(Br)cc2Cl)C1 (configuration not stated)	10µM*	?	6%	4%	?	2.8µM*
Cc1ccc(C(=O)O)cc1NC(=S)NC(=O)c1ccc([N+](=O)[O-])cc1Cl	?	-5%	-7%	-5%	-24%	?
